A selection: hits, their analogues and other compounds. The true share with any hit is near 1.4%.
Mtb MbtI inh – inhibitors of Mycobacterium tuberculosis siderophore enzyme MbtI. purified MbtI enzyme, fluorescence intensity read-out. P9WFX0. hit rate 0.89% among 100,000. inhibition, % (test concentration not listed); in the data active means inhibition mostly above about 56%, no sharp cut-off; inactive means mostly below about 77%
MenB inh – blocks the Mycobacterium tuberculosis MenB enzyme; P9WNP5; MenB enzyme assay, absorbance read-out; inhibition, % (test concentration not listed); hit rate 0.43% among 100,000; AID 540299; in the data active means inhibition above about 21%, passing the limit was not always enough
Target sequence (P9WNP5 whole entry, looked up): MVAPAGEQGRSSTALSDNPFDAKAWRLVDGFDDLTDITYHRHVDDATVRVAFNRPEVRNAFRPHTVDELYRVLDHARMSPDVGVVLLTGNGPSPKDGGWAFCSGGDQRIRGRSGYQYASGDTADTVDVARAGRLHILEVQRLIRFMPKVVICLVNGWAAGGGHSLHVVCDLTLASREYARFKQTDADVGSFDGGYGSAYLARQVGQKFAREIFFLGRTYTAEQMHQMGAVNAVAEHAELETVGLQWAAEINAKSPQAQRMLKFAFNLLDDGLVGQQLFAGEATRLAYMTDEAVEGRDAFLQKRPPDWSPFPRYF
PV pol inh – poliovirus RNA polymerase inhibition | P03300 | poliovirus polymerase elongation, fluorescence polarization; active compounds read low | % elongation, % (compound at 16.7 µg/mL) | hit rate 0.66% among 150,000; in the data active means % elongation below about 90%
AID504770 – E. coli YBA685 growth inhibition, screen for V. cholerae RctB inhibitors | E. coli YBA685 rctB-dependent plasmid, OD600 growth, 3 h; active compounds read low | z-score (test concentration not listed) | hit rate 0.27% among 130,000; in the data active means z-score below about -2, passing the limit was not always enough
An asterisk follows results filed as active; x = not tested or not shown; ! = a repeat was not active.

SMILES | Mtb MbtI inh | MenB inh | PV pol inh | AID504770
Cc1ccc(O)c(C(=O)c2cnn3c(=S)[nH]nc3c2)c1 | 43.0 | -17.8 | 71.0* | -0.15
CCOc1ccc(C(=O)Nc2c3c(nn2-c2cccc(Cl)c2)CS(=O)C3)cc1 (centres undefined) | x | x | x | 0.55
Cc1ccc(CSc2nc(N)cc(N)n2)cc1 | 4.1 | 36.4* | 101.0 | -0.35
O=c1cc(O)c2ccccc2[nH]1 | 55.2 | -154.7 | 101.0 | -0.85
CC(=O)[O][Hg][c]1ccccc1 | -143.9 | -6.4 | 100.0 | -5.2*
NC(CCO)c1cccc(Cl)c1 (centres undefined) | x | x | x | 0.4
Cc1ccc(/C=C2/C(=O)NC(=O)N(C3CCCCC3)C2=O)cc1 | 5.6 | 3.1 | 99.0 | -0.7
CCc1ccc(N2CCn3c2nc2c3c(=O)n(CCCc3ccccc3)c(=O)n2C)cc1 | x | x | 103.0 | x
NC(=S)N/N=C(/C(=O)c1ccccn1)c1ccccn1 | 90.8* | -8.1 | 74.0* | -0.7
CC(C)CCNC(=O)c1cc2sccc2n1Cc1ccc(F)cc1 | -1.1 | 15.4 | 101.0 | -2.5
Cc1ccc(-c2ccnc(-c3ccc(O)cc3)n2)cc1 | x | x | x | 2
O=C(COC(=O)c1cc2ccccc2oc1=O)Nc1ncccn1 | -96.4 | -20.7 | 88.0* | 1.1
O=C(c1cc2ccccc2oc1=O)N1CCCC1 | 24.8 | 37.8 | 98.0 | -0.35
O=c1[nH][nH]c(=S)n1C1CCCCC1 | 56.9* | 3.6 | 102.0 | 0.2
COC(=O)c1c(C)oc(C)c1S(=O)(=O)Nc1ccccc1 | x | x | x | -0.2
C/C(=N\NC(=O)c1nc(Cl)c(Cl)c(N)c1Cl)c1cc(O)ccc1O | 55.7* | -18.7 | 105.0 | 1.35
Oc1ccc(NCc2ccc(Br)cc2)cc1 | 19.6 | 4.7 | 102.0 | -0.7
CN(C)C(=O)CCCc1nc(-c2ccc(Cl)cc2)no1 | -7.6 | -18.5 | 104.0 | -2.4*
CN(C)[C@@H]1C(=O)C(C(N)=O)=C(O)[C@@]2(O)C(=O)C3=C(O)c4c(O)cccc4[C@@](C)(O)[C@H]3C[C@@H]12 | 2.8 | -0.9 | 99.0 | -3.2*
O=c1[nH]snc1N1CCCCC1 | 42.6 | 13.1 | 64.0* | -1.7
Cc1ccc(N(CC(=O)Nc2ccccc2C(=O)NCc2ccco2)S(C)(=O)=O)cc1Cl | 1.2 | -13.5 | 21.0* | 1.25
S=c1nc(Cc2ccccc2)[nH][nH]1 | x | 19.1 | 96.0 | -0.35
Oc1nc2ccccn2c1-c1c(O)nc2ccccn12 | 5.6 | x | 21.0* | 1.6
O=C(NC1CC1)c1cnn(-c2ccc(Cl)cc2)c1C(F)(F)F | x | x | x | 0.1
O=c1[nH]snc1N1CCOCC1 | 2.4 | x | x | -1.25
SMILES | Mtb MbtI inh | MenB inh | PV pol inh | AID504770
CCOC(=O)c1cccc(NC(=O)CNS(=O)(=O)c2ccc3nc(C)sc3c2)c1 | x | x | x | 0.45
CC(C)C(=O)Nc1ccc2nc(SCC(=O)N3CCc4ccccc43)sc2c1 | x | x | 83.0* | x
CCOC(=O)C(Sc1nc2c(c(=O)[nH]1)CCCC2)c1ccccc1 (centres undefined) | 73.7* | -9.5 | x | -0.35
N#CCn1c(C[S+]=C=N)nc2ccccc2c1=O | 84.3* | -39.6 | 100.0 | 0.6
c1ccc(-c2ccc(Oc3ncnc4c3oc3ccccc34)cc2)cc1 | 1.2 | -20.6 | 102.0 | 1.6
Cc1ccc2nc(-c3ccc(C(F)(F)F)cc3)oc2c1 | -17.3 | -1.8 | 100.0 | -0.75
CCC(=O)Nc1ccc(NCc2ccccc2C)cc1 | 2.8 | -30.2 | 100.0 | 1.7
Cc1ccccc1N1CC(c2nnc(NC(=O)c3ccco3)s2)CC1=O (centres undefined) | x | x | 82.0* | x
Nc1nnc2cc(C(=O)c3cc(F)ccc3O)cnn12 | 3.1 | -15.0 | 96.0 | 0.45
N#CCOC(=O)c1ccc2c(c1)S(=O)(=O)c1ccccc1C2=O | 10.2 | 4.8 | 98.0 | -0.3
CCc1ccc(CNCCCSc2nnnn2-c2ccccc2)cc1 | -20.2 | -14.1 | 101.0 | 0.05
N#CC1=C2SCN(C3CCCCC3)CN2C(=O)CC1c1ccc(Br)cc1 (centres undefined) | x | x | 95.0 | x
N#CC(C#N)=Cc1cc2c(cc1Br)OCO2 | 85.7 | -42.7 | 70.0* | 0.85
O=C1C=C(Nc2ccccc2)C(=O)c2ccccc21 | 7.1 | -16.4 | 99.0 | 1.4
Cc1ccc(/C=C2/C=CC(=O)O2)o1 | x | -312.7 | 81.0* | -1.45
CC1C(=O)NN=C1C(=O)N/N=C/c1ccc(OC(=O)c2ccco2)cc1 (centres undefined) | -4.2 | -7.0 | 99.0 | -0.95
C#CC(=O)OCC(=O)Nc1ccc(C)c(C)c1 | 65.5* | -25.5 | 89.0* | 0.4
COc1c(O)cc2c(c1O)C1OC(CO)C(O)C(O)C1OC2=O (centres undefined) | 2.9 | 43.0* | 99.0 | x
CCNc1nc(NCC)nc(NCCO)n1 | -13.6 | 32.3* | 99.0 | -0.45
O=C(O)C(C(=O)/C=C/c1ccccc1)=C1SCS1 | 88.8* | -76.4 | 106.0 | -1
CCn1c(C)nc2cc(OC)ccc21 | 5.8 | x | 102.0 | 0.9
CC(C)Cc1csc2ncnc(NCCO)c12 | 2.2 | 0.9 | 88.0* | 0.1
O=c1oc2cc(Cl)c(O)c(Cl)c2s1 | 99.4* | -52.8 | 102.0 | -0.8
Nn1c(SCC(=O)NCc2ccc3c(c2)OCO3)nncc1=O | -1.4 | -46.8 | 100.0 | -0.6
CCOc1ccc(NC2=CC(=O)C=CC2=O)cc1 | 98.2* | x | 100.0 | 0.9
SMILES | Mtb MbtI inh | MenB inh | PV pol inh | AID504770
Cc1cccc(Oc2coc3cc(OCC(=O)NC4CCCCC4)ccc3c2=O)c1 | x | x | 100.0 | x
COc1cccc2c1N=C1OC=CC1C2OC (centres undefined) | x | -6.7 | 96.0 | -0.55
C=CCNC(=O)c1cc(-c2ccccc2)on1 | 8.2 | 33.8* | 100.0 | -0.1
CNC(=O)c1c(C)nc(SCC(=O)OCC(=O)Nc2ccc(C)c(C)c2)c(C#N)c1-c1ccco1 | 2.3 | -33.3 | 103.0 | 1.6
O=C(CCC1CCCCC1)Nc1c[nH]c(=O)[nH]c1=O | -5.0 | 0.0 | 102.0 | -2.15*
O=S(=O)(c1cccc(-c2nn3c(-c4ccncc4)nnc3s2)c1)N1CCCCC1 | 91.2 | -0.5 | 85.0* | 0
C/C(=N\NC(N)=S)c1ccc(O)cc1 | 31.9 | -23.7 | 104.0 | -1.25
CCC(=O)Nc1nc2cc(Cl)c(C)cc2s1 | -6.2 | -17.9 | 103.0 | -0.85
CCCn1c(SCC(=O)c2cccs2)n[nH]c1=O | 64.2* | -15.3 | x | 0.2
CC(=O)N1C(=O)/C(=C2\SC(=S)N(C(C)C(=O)O)C2=O)c2ccccc21 (centres undefined) | 8.9 | 33.8* | 103.0 | 1.7
CCS(=O)(=O)C1=NSC2=NC(=O)/C(=C\c3ccco3)C(=N)N21 | 34.8 | -40.8 | 72.0* | -0.45
O=C(Nc1cccc(F)c1)[C@H](Cc1ccccc1)N1Cc2ccccc2C1=O | -8.8 | -20.4 | 100.0 | -0.55
CCCC1NC(=S)N(c2ccccc2)N1 (centres undefined) | 97.8* | 7.5 | 101.0 | 0.35
COc1ccc(CCC(C(O)C(F)(F)F)S(=O)c2ccccc2)cc1 (centres undefined) | 2.8 | x | 103.0 | -0.25
Cc1nc2c3ccccc3nc(NNC(=O)CCC(=O)N3CCN(c4ccc(F)cc4)CC3)n2n1 | x | x | 95.0 | x
